Hit rate of the full screen: of about 370,000 compounds, about 3,800 (1%) were called active. Rule as the data show it: active = activation above about 7.8%; inactive = the rest. For the sample, actives were picked, then their nearest neighbours and some compounds at random.

This experiment is described as follows: SMARCA2 (BRM) function activators, primary screen, cell-based, luminescence, high throughput (AID 652017).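 Also: 0% = vehicle wells and 100% = reference activator wells.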 The conditions noted are these: MG213 cells, MMTV-luciferase reporter, dexamethasone, overnight; at 9.1 µM; stronger effect = higher value. (In a reporter assay the amount or activity of a reporter protein is the signal.)
`O=C(NC1CCCC1)C1CSCCS(=O)(=O)N1Cc1ccccc1` (stereo not drawn): the activation is -0.49% (inactive).
The result for `CN(CCO)c1cccc2c1S(=O)(=O)N(Cc1cn(Cc3ccc(C(F)(F)F)cc3)nn1)Cc1ccccc1O2` reads 3.38% (inactive); that for `COc1ccc(C2CC=C(C(=O)O)C(c3ccccc3F)N2S(=O)(=O)c2ccc(C)cc2)cc1OC` (stereo not drawn), 0.02% (inactive).
`CCOC(=O)c1cccc(NC(=O)CN(C)S(=O)(=O)c2ccc(-c3cocn3)s2)c1`: the activation was -7.26% (inactive).
The result for `CC(C)NC(=O)C(=O)NCCN1CCN(S(=O)(=O)c2ccc(Cl)cc2)CC1` reads -1.85% (inactive); that for `COc1ccc(S(=O)(=O)NC(C)C(=O)N2CCCCCC2)cc1` (stereo not drawn), 8.03% (active); that for `COc1ccc(CN2C/C(=C/c3ccccc3)N3C(=O)C[C@@H](c4ccccc4)N=C23)c(OC)c1`, -4.07% (inactive).
In the case of `C/C(=N\NC(=S)NCc1ccccc1)C1CCCCC1` it was 1.15% (inactive); in that of `CCCn1c(=O)c2ccccc2n2c(SCC(=O)/C(C#N)=C(\C)N)nnc12`, 9.35% (active).
Turning to `CCc1ccccc1NC(=O)CSc1nnc(-c2cccs2)o1`, the activation is 5.4% (inactive).
The result for `O=C(C(=O)N1CCc2ccccc2C1)c1c[nH]c2ccccc12` reads 0.35% (inactive); that for `Cc1nnc(NC(=O)Cn2c(=O)sc3ccccc32)s1`, 8.41% (active); that for `Cc1ccccc1CN1CCNC(=O)C1CC(=O)NCCC1=CCCCC1` (stereo not drawn), 5.02% (inactive).
The result for `CCOC(=O)N1CCN(C(=O)C[C@@H]2C(=O)N(CCc3ccc(Cl)cc3)C3=CCCC[C@]32C(=O)OCC)CC1` reads -1.86% (inactive); that for `Cc1sc2ncnc(N3CCC(C(=O)Nc4nc5ccc(Cl)cc5s4)CC3)c2c1C`, 4.88% (inactive).
The result for `O=C(c1ccccc1)c1ccc(-c2ccccc2C(=O)NC2CCCCN(Cc3ccc(Cl)cc3)C2=O)cc1` (stereo not drawn) reads -0.95% (inactive); that for `COC(=O)C[C@H]1CC[C@H]2[C@H](COc3ccc(NC(=O)C4CC4)cc3C(=O)N2C)O1`, -0.29% (inactive).
`Cc1cc(O)c(NC(=O)c2ccc(C)c([N+](=O)[O-])c2)cc1C`: the activation was 9.28% (active).
Take `O=C(NCc1ccccc1Cl)C1CCCO1` (stereo not drawn): the activation is -4.52% (inactive).
Take `CN(C(=O)c1cccc(NC(=O)Cc2cccc([N+](=O)[O-])c2)c1)C1CCCCC1`: the activation was -2.39% (inactive).
The result for `O=C(CCCCCN1C(=O)C2C3C=CC(C3)C2C1=O)Nc1ccccc1` (stereo not drawn) reads -2.37% (inactive); that for `Cc1cc(C)c2nc3nc(C)cc(C)c3c(N)c2c1`, 22.7% (active); that for `CN(C)CCNC(=O)c1ccc(Cl)c2cc3ccccc3nc12`, 56.5% (active).
The result for `Cc1ccccc1NC(=O)c1cc(S(=O)(=O)N2CCOCC2)cs1` reads -0.28% (inactive).
In the case of `O=C(O)c1ccccc1-c1ccccc1C(=O)NCCc1ccccc1` it was 1.35% (inactive); in that of `COc1ccc(-n2c(SCC(=O)Nc3ccccc3-c3ccccc3)nnc2-c2cccnc2)cc1`, -4.88% (inactive).
Regarding `O=S1(=O)c2c(cccc2N2CC[C@H](O)C2)O[C@@H]2CCN1C2`, the activation was -1.6% (inactive).
The result for `COC(=O)[C@]12C[C@H](CC(=O)NCCc3ccccc3OC)C(=O)N(Cc3ccco3)C1=C[C@H](C(C)C)O[C@@H]2C1CC1` reads -4.32% (inactive); that for `O=C1NC[C@H](Cc2ccc(O)cc2)N(C[C@@H]2CCCN2C[C@H](Cc2ccccc2)N2C[C@H](Cc3ccccc3)N(CC3CCCCC3)C(=O)C2=O)C1=O`, -2.98% (inactive).
Take `Cc1cc(=O)[nH]c(N/N=C/c2ccc3c(c2)OCCO3)n1`: the activation was 8.3% (active).
`CCC(c1ccc(NC(=O)OC(C)(C)C)cc1)c1cc(OC)cc(OC)c1` (stereo not drawn): the activation was -2.7% (inactive).
As to `O=C(NCc1cccs1)C1CCN(S(=O)(=O)c2ccccc2[N+](=O)[O-])CC1`, the activation was -3.33% (inactive).
On to `CC(=O)c1cc(-c2ccc3ccccc3c2)c(=O)n2c1CCC2`, for which the activation was -0.02% (inactive).
In the case of `CN(C(N)=NC(=O)/C=C/c1ccccc1)C(C#Cc1ccccc1)Cc1ccccc1` (stereo not drawn) it was -4.38% (inactive).
As for `Cc1cc(C)c2nc(N3CCC(C(=O)NCCN4CCOCC4)CC3)sc2c1`, the activation was -1.84% (inactive).
On to `O=C(Nc1ccc(OC(F)(F)F)cc1)c1ccc2c(c1)no[n+]2[O-]`, for which the activation is -7.81% (inactive).
In the case of `CCN(C(=O)[C@@H](C1CC1)[C@@H](O)c1ccc2ccccc2c1)c1ccccc1`, the activation was -7.28% (inactive).
The result for `O=C(CNS(=O)(=O)c1ccccc1F)N1CCN(c2ccccn2)CC1` reads -3.89% (inactive).
On to `CC(C)(C)c1ccc(NC(=O)NCc2ccco2)cc1`, for which the activation is 8.76% (active).
As for `Cc1cnc(C(=O)N2CCCC(C(=O)c3ccc(C(F)(F)F)cc3)C2)cn1` (stereo not drawn), the activation is 1.89% (inactive).
For the compound `O=C(CSc1nc2ccccc2c(=O)n1-c1ccccc1F)N1CCOCC1`, the activation was -2.52% (inactive).
In the case of `O=C(Cn1[nH]c(=O)c2ccccc2c1=O)Nc1cccc(-c2nnc3n2CCCCC3)c1` it was -0.49% (inactive).
As for `O=C1/C(=C\c2ccc([N+](=O)[O-])cc2)CS(=O)(=O)C/C1=C/c1ccc([N+](=O)[O-])cc1`, the activation was 16.5% (active).
In the case of `C/C(=N\c1nc2ccccc2n1C)c1cc(Cl)ccc1O` it was 0.8% (inactive).
Consider `O=S(=O)(Cc1ccccc1)c1nc2ccccc2n1Cc1ccccn1`, for which the activation was 7.86% (active).
In the case of `Cn1c(Cc2cccs2)nnc1SCC(=O)Nc1ccccc1` it was 4.18% (inactive); in that of `O=[N+]([O-])c1ccc2c(c1)Nc1nc3ccccc3nc1N2`, 15.2% (active); in that of `C=CCOc1ccc(Cl)cc1CNCCCN1CCOCC1`, -1.83% (inactive).
The result for `COC(=O)[C@H](CCSC)NC(=O)Nc1ccc(OC)cc1` reads 0.38% (inactive); that for `C=CCN1C(C(=O)OC)CN(Cc2cn(Cc3ccccc3)nn2)CCS1(=O)=O` (stereo not drawn), 1.74% (inactive).
On to `Cc1ccc(S(=O)(=O)N2CCC(C(=O)N3CCCCCCC3)CC2)cc1`, for which the activation is -3.84% (inactive).
For the compound `O=C(Cn1nc(CNc2ccc(Cl)cc2)[n+]2c1CCCCC2)c1ccc(Cl)cc1`, the activation is -6.64% (inactive).
In the case of `C=CC[C@]12C[C@@]3(O[C@H](c4ccc(C(F)(F)F)cc4)N=C3C[C@H](c3ccc(OC)cc3)[C@H]1C)N(C1CCN(Cc3ccccc3)CC1)C2=O` it was -1.14% (inactive).
On to `Cc1cc(=O)[nH]c(SCC(=O)Nc2ccc(F)cc2F)n1`, for which the activation is -4.89% (inactive).
As to `COc1ccccc1OCCNC(=O)CCNC(=O)c1ccccc1Cl`, the activation is 0.37% (inactive).
As to `CCS(=O)(=O)Nc1cc(C(=O)OC)ccc1C(=O)OC`, the activation is -0.18% (inactive).
The result for `O=C(NC1=NCCS1)c1ccc(Cl)s1` reads 3.86% (inactive); that for `CN(CC(=O)Nc1cccc(F)c1)C(=O)C1CSC2(C)CCC(=O)N12` (stereo not drawn), -0.29% (inactive); that for `CCCCn1nc(C(=O)Nc2cccc(C(=O)NC3CC3)c2)c2ccccc2c1=O`, 1.35% (inactive).
On to `S=C(NCCCc1cnc[nH]1)NCCCN(Cc1ccc(Cl)c(Cl)c1)c1ccc(Br)cn1`, for which the activation is -3.8% (inactive).
The result for `Cc1ccc(/C=N/NC(=O)C(NC(=O)c2ccccc2)c2n[nH]c(=O)c3ccccc23)cc1` (stereo not drawn) reads -1.07% (inactive).
In the case of `CCCN1C(=O)C(Cc2nc3ccccc3c(=O)n2-c2ccccc2)c2cc(C)ccc21` (stereo not drawn) it was 8.92% (active); in that of `COc1ccc(-n2c(SCC(=O)Nc3ccc(C)c(Cl)c3)nc3ccccc3c2=O)cc1`, -5.45% (inactive).
Consider `Cc1ccc(OCc2nnc(SC/C=C/c3ccccc3)n2Cc2ccco2)cc1`, for which the activation was -4.07% (inactive).
Take `C[C@H]1CN([C@@H](C)CO)C(=O)Cc2cc(NS(C)(=O)=O)ccc2O[C@@H]1CN(C)CC1CC1`: the activation was 0.45% (inactive).
The result for `CC(=O)Cn1ncc(N2CCOCC2)c(Br)c1=O` reads -2.3% (inactive); that for `O=C(CCCCCn1c(=S)[nH]c2ccsc2c1=O)NC1CCCCC1`, 8.72% (active).
In the case of `CC(C)Cc1nnc(NC(=O)CCNC(=O)c2ccccc2Cl)s1` it was 9.18% (active); in that of `O=C(COC(=O)C1CC2C=CC1C2)Nc1ccccc1` (stereo not drawn), -3.49% (inactive); in that of `COc1ccc(Cn2cccc(NC(=O)Nc3ccc(C#N)cc3)c2=O)cc1`, -4.78% (inactive).
Consider `Cc1ccccc1NC(=O)C1CCN(c2ncccn2)CC1`, for which the activation was -1.72% (inactive).
On to `COC(=O)[C@H](C(C)C)N1CCc2nnn(Cc3ccc(C)cc3)c2-c2ccccc2S1(=O)=O`, for which the activation is -3.89% (inactive).
In the case of `COc1ccccc1CCNC(=O)C1CCN(c2nc(C)cc(C)n2)CC1` it was -2.87% (inactive); in that of `COc1cc(NC(=O)C2=C(C)OCCS2)c(Cl)cc1C(=O)NCCCN1CCCC(C)C1` (stereo not drawn), -0.17% (inactive); in that of `COc1ccc(Sc2ccc(NC(=O)c3cccc(Cl)c3)cc2C#N)cc1`, -0.62% (inactive).
For `COC(=O)c1cc2c(N)c(C(=O)c3ccc(Cl)cc3)sc2nc1C(OC)OC`, the activation was -4.26% (inactive).
As to `C=CCn1c(SCC(N)=O)nnc1-c1ccccc1OC`, the activation is -5.95% (inactive).
In the case of `CCOC(=O)C(C)n1cnc2c(nnn2-c2ccc(F)cc2)c1=O` (stereo not drawn) it was 0.38% (inactive).
In the case of `CC(C)(C)NC(=O)C(CCc1ccccc1)n1c(=O)c(-c2ccccc2)nc2ccccc21` (stereo not drawn), the activation is 17.1% (active).
Take `Cc1ccc(CNC(=O)COc2ccc(S(=O)(=O)NC(C)C)cc2)cc1`: the activation is -3.1% (inactive).
The result for `CC1CCCCC1NC(=O)CN1CCC(O)(c2ccc3c(c2)OCO3)CC1` (stereo not drawn) reads 8.42% (active); that for `CC(NCc1ccco1)C(=O)N1CCCCC1` (stereo not drawn), -2.78% (inactive); that for `CCOc1ccc(-n2c(SCC(=O)Nc3cc(C)c(NC(=O)c4ccccc4)cc3OC)nnc2-c2cccc(Cl)c2)cc1`, -5.83% (inactive).
Consider `Cc1noc(C)c1/C=N/Nc1ccc2ccccc2n1`, for which the activation is 9.44% (active).
For the compound `COc1ccc(S(=O)(=O)N2CCOCC2)cc1NC(=O)Cc1coc2cc(C)ccc12`, the activation was -0.89% (inactive).
In the case of `COc1cc(CN2CCC(C(N)=O)CC2)ccc1OCc1ccccc1` it was 10.4% (active); in that of `Cc1cc(O)ccc1NC1=CC(=O)CC(C)(C)C1`, -2.49% (inactive); in that of `CC(=O)N1CCc2cc(S(=O)(=O)NCCC(=O)N3CCCC3)ccc21`, -4.7% (inactive).
The result for `Cc1cc(Cl)ccc1C(=O)C1CCCN(C(=O)c2ccc3c(c2)OCO3)C1` (stereo not drawn) reads 0.89% (inactive); that for `COC1=C[C@H](C(=O)NCCNC(C)=O)[C@H](C)[C@@H](c2ccccc2)CC1=O`, -1.73% (inactive).
The result for `C=CCOC/C=C/C#CCN(CC=C)Cc1ccc(OC)cc1OC` reads 7.87% (active); that for `CCOC(=O)[C@]12CCCC3=C1N(CCC3)C(=O)[C@@H](CC(=O)NCC13CC4CC(CC(C4)C1)C3)C2`, -3% (inactive); that for `O=C(O)CN1c2cccc3cccc(c23)S1(=O)=O`, -0.74% (inactive).
